In PMC8159961, “Exploring protein hotspots by optimized fragment pharmacophores” (Nature Communications, 2021):
Unmarked numbers belong to inactive results. The rule behind the calls is not given here.

Each compound was assayed against histone methyltransferase SET domain containing 2 (SETD2) (Homo sapiens, UniProt Q9BYW2) (assay: primary screen, binary call; higher = more effect of the substance).
Protocol: The Chemiluminescence assay evaluates SETD2 specific tri -methylation activity towards histone H3K36. The kit consist s of recombinant SETD2, S-adenosylmethionine and a specific H3K36me3 antibody and was performed according to the manufacturer’s protocol (Catalo g- No. 52060, https://bpsbioscience.com/setd2 -chemiluminescent-assay-kit-52060). Values were blank corrected and normalized . Enzymatic activities were calculated relative to the positive control of the kit (full enzymatic activity) and to the known SET doma in inhibitor Sinefungin28 used as negative control (complete enzymatic activity inhibition). Compounds used were diluted in DMSO.

Sequence of histone methyltransferase SET domain containing 2 (SETD2) (Q9BYW2 whole entry, looked up, the tested form may be a part): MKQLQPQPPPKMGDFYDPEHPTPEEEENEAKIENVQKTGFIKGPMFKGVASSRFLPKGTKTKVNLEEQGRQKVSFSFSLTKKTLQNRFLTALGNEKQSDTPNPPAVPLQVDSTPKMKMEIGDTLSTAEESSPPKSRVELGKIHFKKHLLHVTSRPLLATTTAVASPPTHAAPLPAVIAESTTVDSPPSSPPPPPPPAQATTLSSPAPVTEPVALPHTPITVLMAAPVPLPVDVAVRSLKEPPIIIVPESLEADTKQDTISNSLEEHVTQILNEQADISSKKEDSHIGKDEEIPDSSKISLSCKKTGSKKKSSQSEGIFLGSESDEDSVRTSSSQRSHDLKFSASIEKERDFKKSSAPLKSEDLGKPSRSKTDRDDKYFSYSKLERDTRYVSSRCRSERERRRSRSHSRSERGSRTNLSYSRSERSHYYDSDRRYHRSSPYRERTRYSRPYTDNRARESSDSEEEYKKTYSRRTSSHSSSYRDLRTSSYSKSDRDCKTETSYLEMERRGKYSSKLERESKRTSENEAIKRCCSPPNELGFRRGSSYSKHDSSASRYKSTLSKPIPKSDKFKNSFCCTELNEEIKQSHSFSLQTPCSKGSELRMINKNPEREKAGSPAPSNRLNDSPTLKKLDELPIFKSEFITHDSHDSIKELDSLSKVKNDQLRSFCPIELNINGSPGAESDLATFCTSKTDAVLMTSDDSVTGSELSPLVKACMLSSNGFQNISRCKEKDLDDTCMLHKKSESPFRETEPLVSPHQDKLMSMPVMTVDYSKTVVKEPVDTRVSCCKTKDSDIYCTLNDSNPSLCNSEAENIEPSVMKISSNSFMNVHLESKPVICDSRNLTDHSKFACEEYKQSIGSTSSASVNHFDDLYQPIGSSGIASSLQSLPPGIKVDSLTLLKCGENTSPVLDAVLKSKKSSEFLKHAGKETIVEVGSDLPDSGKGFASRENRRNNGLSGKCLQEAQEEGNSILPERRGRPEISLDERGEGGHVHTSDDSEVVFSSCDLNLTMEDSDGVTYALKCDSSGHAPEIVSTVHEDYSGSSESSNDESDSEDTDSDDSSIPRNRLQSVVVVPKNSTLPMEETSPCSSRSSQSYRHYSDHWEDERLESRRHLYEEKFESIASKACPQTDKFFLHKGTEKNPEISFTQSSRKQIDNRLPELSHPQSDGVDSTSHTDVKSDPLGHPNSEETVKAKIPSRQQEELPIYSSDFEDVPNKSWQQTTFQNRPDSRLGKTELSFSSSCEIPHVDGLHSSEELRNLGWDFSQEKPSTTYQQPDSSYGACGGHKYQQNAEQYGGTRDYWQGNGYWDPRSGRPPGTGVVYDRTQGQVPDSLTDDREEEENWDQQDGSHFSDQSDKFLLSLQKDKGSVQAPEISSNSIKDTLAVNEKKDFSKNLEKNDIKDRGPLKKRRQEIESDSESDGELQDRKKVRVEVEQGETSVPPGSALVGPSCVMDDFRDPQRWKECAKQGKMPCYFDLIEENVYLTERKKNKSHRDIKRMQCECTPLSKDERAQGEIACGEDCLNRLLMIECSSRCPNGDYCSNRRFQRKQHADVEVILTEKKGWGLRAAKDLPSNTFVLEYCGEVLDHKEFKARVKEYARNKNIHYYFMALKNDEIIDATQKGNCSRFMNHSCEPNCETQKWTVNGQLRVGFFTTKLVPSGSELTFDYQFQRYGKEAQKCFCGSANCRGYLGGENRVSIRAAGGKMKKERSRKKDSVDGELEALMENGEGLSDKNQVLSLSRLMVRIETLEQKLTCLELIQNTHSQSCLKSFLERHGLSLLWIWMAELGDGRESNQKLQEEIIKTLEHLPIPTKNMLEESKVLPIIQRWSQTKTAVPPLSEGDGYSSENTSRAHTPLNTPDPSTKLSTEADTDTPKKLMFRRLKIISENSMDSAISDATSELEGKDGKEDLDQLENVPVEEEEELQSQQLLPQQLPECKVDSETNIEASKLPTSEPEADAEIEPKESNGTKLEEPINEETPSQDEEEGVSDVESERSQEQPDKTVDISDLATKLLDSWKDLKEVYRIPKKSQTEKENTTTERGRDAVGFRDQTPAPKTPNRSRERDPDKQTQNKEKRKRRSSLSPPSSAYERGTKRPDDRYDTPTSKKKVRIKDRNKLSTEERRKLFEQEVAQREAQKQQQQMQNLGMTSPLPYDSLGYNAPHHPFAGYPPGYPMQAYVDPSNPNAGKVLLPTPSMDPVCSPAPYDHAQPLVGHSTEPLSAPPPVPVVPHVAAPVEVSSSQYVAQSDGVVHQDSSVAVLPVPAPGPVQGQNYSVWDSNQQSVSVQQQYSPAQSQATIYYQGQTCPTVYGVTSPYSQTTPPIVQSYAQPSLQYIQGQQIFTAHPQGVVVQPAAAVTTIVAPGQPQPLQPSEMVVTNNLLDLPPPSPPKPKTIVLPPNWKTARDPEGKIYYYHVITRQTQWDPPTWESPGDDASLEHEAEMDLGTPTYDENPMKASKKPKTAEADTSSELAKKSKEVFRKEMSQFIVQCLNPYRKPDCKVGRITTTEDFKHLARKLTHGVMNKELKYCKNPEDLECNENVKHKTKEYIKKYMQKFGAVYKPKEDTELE

**Q.** `COc1cccc(NC2=NCCCCC2)c1` was tested. Which SETD2 did it give?
**A.** 0

**Q.** For `COc1ccccc1CC1CCNCC1.Cl`, which SETD2 is on record?
**A.** 0

**Q.** `O=c1[nH]ncc2c1oc1ccccc12` was tested. Which SETD2 did it give?
**A.** 0

**Q.** For `c1ccc2c(N3CCNCC3)ccnc2c1`, which SETD2 is on record?
**A.** 0

**Q.** `O=C1NC2(CCCC2)Nc2ccccc21` was tested. Which SETD2 did it give?
**A.** 0

**Q.** With `O=C1CCCc2occc21` as the compound, how does the SETD2 read?
**A.** 0

**Q.** With `Oc1nnc(-c2ccccc2)o1` as the compound, how does the SETD2 read?
**A.** 0

**Q.** With `Oc1ccc(-n2cncn2)cc1` as the compound, how does the SETD2 read?
**A.** 0

**Q.** How did the SETD2 turn out when `N#Cc1ccc2ncsc2c1` was run?
**A.** 0

**Q.** For `O=C(Nc1ccccc1)C1CC1`, which SETD2 is on record?
**A.** 0

**Q.** How did the SETD2 turn out when `CCc1nccn1CC(=O)O` was run?
**A.** 0

**Q.** How did the SETD2 turn out when `c1cnc2c(c1)NCCC2` was run?
**A.** 0

**Q.** For `O=C(O)c1cccc(Nc2ncccn2)c1`, which SETD2 is on record?
**A.** 0

**Q.** For `O=c1ccc2c([nH]1)CCCC2`, which SETD2 is on record?
**A.** 0

**Q.** For `CC(=O)c1sc(-c2ccc(O)cc2)nc1C`, which SETD2 is on record?
**A.** 0

**Q.** For `O=C1CCN(c2ccncc2)CC1`, which SETD2 is on record?
**A.** 0

**Q.** With `Cc1nc(-c2ccccc2)cs1` as the compound, how does the SETD2 read?
**A.** 0

**Q.** Which SETD2 does the source give for `Fc1ccc(CC2CCCNC2)cc1` (stereo not shown) here?
**A.** 0

**Q.** For `Cc1cnc(C(F)(F)F)cn1`, which SETD2 is on record?
**A.** 0

**Q.** `Oc1cnc(-c2ccccc2)nc1` was tested. Which SETD2 did it give?
**A.** 0

**Q.** Which SETD2 does the source give for `CCCN1C(=O)CC(=O)NC1=S` here?
**A.** 0

**Q.** How did the SETD2 turn out when `Nc1nnc(-c2cccs2)[nH]1` was run?
**A.** 0

**Q.** `O=C(O)c1ccc(CN2CCOCC2)cc1` was tested. Which SETD2 did it give?
**A.** 0

**Q.** With `Cn1c(CO)nc2ccccc21` as the compound, how does the SETD2 read?
**A.** 0

**Q.** Which SETD2 does the source give for `CC(=O)c1ccc2c(c1)CNCC2` here?
**A.** 0

**Q.** How did the SETD2 turn out when `NCC1(c2ccccc2)CCOCC1` was run?
**A.** 0

**Q.** Which SETD2 does the source give for `CC(=O)c1ccc2c(c1)CCCN2` here?
**A.** 0

**Q.** `Cc1ccc(-c2ccc(O)cc2)cc1` was tested. Which SETD2 did it give?
**A.** 0

**Q.** With `COc1ccc(CN2CCNCC2)cc1F` as the compound, how does the SETD2 read?
**A.** 0

**Q.** Which SETD2 does the source give for `N#CC1CCS(=O)(=O)C1` (stereo not shown) here?
**A.** 0

**Q.** Which SETD2 does the source give for `NC(c1ccccc1)c1ccccc1` here?
**A.** 0

**Q.** For `O=C(O)C1CCN(c2ncccn2)CC1`, which SETD2 is on record?
**A.** 0

**Q.** For `Clc1ccc2nnnn2n1`, which SETD2 is on record?
**A.** 0

**Q.** For `CS(=O)(=O)Nc1ccc(C(=O)O)cc1`, which SETD2 is on record?
**A.** 1 (active)

**Q.** Which SETD2 does the source give for `Cc1cc(-c2ccccc2)n[nH]1` here?
**A.** 0

**Q.** How did the SETD2 turn out when `O=C1CC(CSc2ccc(Cl)cc2)=NN1` was run?
**A.** 0

**Q.** For `Cn1c(N)nc2ccccc21`, which SETD2 is on record?
**A.** 1 (active)

**Q.** How did the SETD2 turn out when `N#Cc1ccc(C(=O)N2CCOCC2)cc1` was run?
**A.** 0

**Q.** `CC1C(=O)NC(=O)N1c1ccc(Cl)cc1` (stereo not shown) was tested. Which SETD2 did it give?
**A.** 0

**Q.** For `Cc1cc(N)no1`, which SETD2 is on record?
**A.** 0
